Laboratory results: PubChem BioAssay AID1861 (The Scripps Research Institute Molecular Screening Center, 2009)
In all, about 290,000 compounds went through this assay and about 3,100 (1.1%) were called active. Shown is part of a subset that was picked to be rich in actives. A number with no mark means an inactive call. No stated cut-off is given here; in the data, active means inhibition above about 16% (passing the limit was not always enough); inactive means the rest.

target: Neuropeptides B/W receptor type 1 (Homo sapiens) (UniProt P48145); assay: blockers of human neuropeptide B/W receptor 1 – cell-based, fluorescence, single concentration, primary screen (AID 1861); settings: GPR7-expressing cells, fluorescence antagonist assay; at 4.4 µM; active compounds read high;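 further: cells stimulated with the agonist NPW; 0% = agonist with vehicle and 100% = vehicle without agonist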
Sequence (P48145 whole entry, looked up): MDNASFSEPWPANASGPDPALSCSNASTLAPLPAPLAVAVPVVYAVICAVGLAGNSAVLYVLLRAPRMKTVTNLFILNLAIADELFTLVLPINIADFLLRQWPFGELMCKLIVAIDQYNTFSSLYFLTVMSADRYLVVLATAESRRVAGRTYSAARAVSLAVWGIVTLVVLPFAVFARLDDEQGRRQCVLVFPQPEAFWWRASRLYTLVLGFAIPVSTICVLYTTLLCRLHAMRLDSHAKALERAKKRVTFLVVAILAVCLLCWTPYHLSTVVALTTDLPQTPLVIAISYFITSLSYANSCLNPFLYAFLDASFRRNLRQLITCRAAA

| SMILES | inhibition |
| --- | --- |
| COc1ccc(-c2cn(-c3ccc(OC)cc3)c(=S)[nH]2)cc1 | 10.2% |
| Nc1nnn(CC(=O)N/N=C/c2ccc(O)cc2)n1 | 5.08% |
| Cc1cccc(NC(=O)C(C)SCc2ccccc2)c1 (stereo not given) | -8.07% |
| Cn1nccc1C(=O)N1CCCC(C(=O)c2ccc(Oc3ccccc3)cc2)C1 (stereo not given) | -11.3% |
| O=C(NCCCN1CCOCC1)c1cc(-c2ccccc2F)no1 | -6.4% |
| COc1cccc(CNCCc2c[nH]c3ccccc23)c1OCc1ccccc1F | 39.6% (active) |
| Cc1cccc(N(C(=O)c2sc(C)nc2C)C(C(=O)NCC2CCCO2)c2ccccc2)c1 (stereo not given) | -10.3% |
| NS(=O)(=O)c1cccc(NC(=O)CSc2nc3ccccc3n2-c2ccccc2)c1 | 0.27% |
| Cc1cc(Cl)ccc1OCCCC(=O)NCc1ccncc1 | 2.96% |
| O=C(COC(=O)c1ccc(F)cc1)Nc1nc2ccc([N+](=O)[O-])cc2s1 | -8.84% |
| CCOc1ccc(C(=O)NC(=S)Nc2ccc(NC(=O)C(C)C)cc2)cc1[N+](=O)[O-] | -1.37% |
| O=C(c1ccc(S(=O)(=O)N2CCCC2)cc1)N1CCN(c2ccccc2F)CC1 | -4.62% |
| O=C(O)c1ccc(S(=O)(=O)N2CCOCC2)o1 | 1.56% |
| COC(=O)c1ccccc1NC(=O)CSc1n[nH]c(-c2ccncc2)n1 | -2.88% |
| CCNC(=O)c1cnn(-c2ccccc2)c1-c1ccccc1 | -4.37% |
| COCCOC1CCN(C(=O)c2ccc(OC)c(OC3CCN(C(C)C)CC3)c2)CC1 | -13.7% |
| Cc1cc(=O)oc2c(C)c(OCC(=O)NCCc3ccc(S(N)(=O)=O)cc3)ccc12 | 9.11% |
| CCc1c(C)nc2c(-c3ccccc3)c(C)nn2c1Nc1ccc(NC(C)=O)cc1 | 27.4% (active) |
| COc1cccc(/C=C2/SC(=S)N(CC(=O)NC3C=CS(=O)(=O)C3)C2=O)c1 (stereo not given) | -2.21% |
| COc1ccc(C(=O)NC2CCN(C(=O)Nc3ccc(F)cc3)CC2)cc1 | -10.4% |
| CC1(C)CC(N2CCN(C(c3ccccc3)c3ccccc3)CC2)=CC(=[N+]2CCCCC2)C1 | 66% (active) |
| Cc1ccccc1/C=C\c1nc(O)c([N+](=O)[O-])c(=O)[nH]1 | -0.51% |
| CCCCCCCCCCOC(=O)Cn1c(COc2ccc(C)cc2)[n+](C)c2ccccc21 | 19.5% |

| SMILES | inhibition |
| --- | --- |
| OC(COc1ccc(Br)cc1)CN1CCCC1 (stereo not given) | -9.13% |
| COCC(=O)N1CCCC(C(=O)c2ccc(C(F)(F)F)cc2)C1 (stereo not given) | -16.7% |
| CCN1CCN(CCNC(=O)c2ccc(/C=C3/Sc4ccccc4N(Cc4cccc(C)c4)C3=O)cc2)CC1 | 3.05% |
| CCc1ccc(C(=O)OCC(=O)Nc2cccc(S(=O)(=O)NC3=NCCCCC3)c2)cc1 | 11.6% |
| CCC(=O)NC(Nc1nc2ccc(C)cc2s1)(C(=O)OC)C(F)(F)F (stereo not given) | -6.22% |
| O=C(OC1CCOC1=O)c1ccc(-c2nc3ccccc3s2)s1 (stereo not given) | 13.3% (active) |
| CSCc1ccc(C(=O)Nc2cc(C)cc(C)c2)cc1 | 3.49% |
| CCc1cccc(C)c1NS(=O)(=O)c1c(C)nc2sccn2c1=O | -6.98% |
| O=C(Nc1c2c(nn1-c1ccccc1)CS(=O)(=O)C2)C1CCCC1 | 4.15% |
| Cc1nc2ccc(S(=O)(=O)N(C)CC(=O)NC(C)c3ccccc3)cc2s1 (stereo not given) | 2.55% |
| C=CCSc1nsc(NC(=O)Nc2cccc(C(C)=O)c2)n1 | 32.5% (active) |
| CCN(CC)c1ccc(C2C3CCCCC3(O)CCN2CC(=O)Nc2ccccc2)cc1 (stereo not given) | 0.06% |
| O=C(CC1C(=O)NCCN1CC(c1ccccc1)c1ccccc1)NCC1CCOCC1 (stereo not given) | -12.4% |
| CN1C/C(=C/c2cccs2)C(=O)/C(=C\c2cccs2)C1 | -7.39% |
| CCn1ccnc1CN(C)C(=O)c1cc(COc2ccc(-n3cncn3)cc2)on1 | -16.5% |
| COc1cccc(CNc2nc(C(F)(F)F)nc3ccccc23)c1 | -8.14% |
| CCN1/C(=C/c2ccc3ccc(C)cc3[n+]2CC)Sc2ccccc21 | 38.4% (active) |
| COc1ccc(C2CC(c3ccc(C)cc3)Nc3ncnn32)cc1 (stereo not given) | 3.36% |
| Cc1cc(N/N=C\c2ccc(Br)cc2)nc(-n2nc(C)cc2C)n1 | -2.3% |
| CC(=O)c1ccc(NC(=S)NC(=O)CC(C)C)cc1 | -3.47% |
| CC(CCc1ccccc1)NC(=O)COC(=O)c1ccc(F)cc1 (stereo not given) | -18.2% |
| CC(=O)NNC(=O)c1csc(Cc2c(Cl)sc3ccc(Cl)cc23)n1 | 0.26% |
| CN(C)CCCN(C(=O)c1ccc(S(=O)(=O)N2CCCCCC2)cc1)c1nc2ccc(Br)cc2s1 | 28.6% (active) |

| SMILES | inhibition |
| --- | --- |
| CC(=O)OC(C(=O)NC1CCCCC1)c1ccccc1 (stereo not given) | -8.98% |
| COCCNC(=O)c1ccc2c(c1)ncn2-c1ccc(C)c(Cl)c1 | 0.48% |
| c1ccc2c(c1)CCc1snnc1-2 | -15.5% |
| CCCCOC(=O)Cn1c(=N)n(CCN(CC)CC)c2ccccc21 | 2.44% |
| O=C(c1cc(COc2ccc(F)c(F)c2)on1)N1CCOCC1 | 1.79% |
| Brc1c(CSc2nncc3ccccc23)nc2ccccn12 | -2.42% |
| CC1CN(C(=O)CCC(=O)NCc2cccnc2)c2ccccc2O1 (stereo not given) | 6.78% |
| COc1ccc2[nH]c(=O)c(C3c4cc(OC)c(OC)cc4CCN3C(=O)c3ccco3)cc2c1 (stereo not given) | -13.4% |
| COCCN(Cc1cc2cc3c(cc2nc1Cl)OCO3)C(=O)c1cccc(C)c1 | 21.6% (active) |
| CCCCNC(=O)CSc1nc2ccc(NC(=O)CSc3nnc(COc4ccccc4C)n3C)cc2s1 | 8.43% |
| CN(C)CCCN(C(=O)c1ccc(S(=O)(=O)N2CCCc3ccccc32)cc1)c1nc2ccc(F)cc2s1 | 41.8% (active) |
| CCOC(CNC(=O)C1CCN(S(=O)(=O)c2ccc3nc4c(c(C(=O)O)c3c2)CC(C)CC4)CC1)OCC (stereo not given) | -21.9% |
| CC(=O)Nc1ccc(S(=O)(=O)NC2Cc3ccccc3C2)cc1 | 17.6% |
| COc1ccc(NS(=O)(=O)c2ccc(NC(=O)c3ccc(N(C)S(C)(=O)=O)cc3)cc2)cc1 | 22.9% (active) |
| COC(=O)C(C)Oc1ccc2c(c1)O/C(=C\c1cccc(Br)c1)C2=O (stereo not given) | -5.02% |
| Cc1cc(C(=O)COC(=O)c2cccs2)c(C)n1-c1c(C)n(C)n(-c2ccccc2)c1=O | -14.8% |
| CCOC(=O)N1CCN(S(=O)(=O)c2ccc(OC)cc2)CC1 | -0.89% |
| Cc1ccc(S(=O)(=O)n2cnc3ccccc32)c(C)c1 | 35.5% (active) |
| CCOc1ccc(CN2CCC(n3nccc3NC(=O)C3CC3)CC2)cc1CO | 1.55% |
| CC(Sc1nnc(COc2ccccc2)n1-c1ccccc1)C(=O)O (stereo not given) | 11% |
| CCc1ccc(N(C(=O)c2csnn2)C(C(=O)NC2CCCCC2)c2ccncc2)cc1 (stereo not given) | 22.7% (active) |
| O=C(CC(=O)Nc1ccc(Cl)c(Cl)c1)N/N=C/c1ccc(O)cc1 | 24.6% (active) |
| O=S(=O)(c1ccc(OCC(O)CN2CCN(c3ccccc3Cl)CC2)cc1)N1CCOCC1 (stereo not given) | 26% (active) |

| SMILES | inhibition |
| --- | --- |
| CCC1=Nc2cc(C(=O)NCCCN3CCOCC3)ccc2Sc2ccc(Br)cc21 | 0.03% |
| Cc1nonc1C1CCCN1C(=O)c1cc(COc2cccc(C(F)(F)F)c2)on1 (stereo not given) | -2.6% |
| N=c1n(CCc2ccccc2)c2ccccc2n1Cc1ccccc1F | 21.8% (active) |
| COc1ccc(NC(=S)N2CCc3cc(OC)c(OC)cc3C2)cc1 | 2.63% |
| CC(C)NC(=O)C(c1ccc(F)cc1)N(C(=O)CCC(=O)Nc1ccccn1)c1ccccc1F (stereo not given) | -14.6% |
| CC(C)CC(CCc1ccccc1)OS(N)(=O)=O (stereo not given) | -8.91% |
| O=C(/C=C/c1cccs1)c1cc(Cl)ccc1OC(=O)N1CCOCC1 | -2.52% |
| CCOCCCn1c(SCC(=O)Nc2cc(OC)ccc2OC)nc2ccccc2c1=O | -10.2% |
| Cc1ccc(NC(=S)N(CCN2CCCCC2)Cc2ccco2)cc1C | 0.11% |
| S=C(NCCc1ccccc1)Nc1ccccc1 | 21.5% (active) |
| CCC1C(=O)NCCN1C(=O)c1ccc2nc(Cc3ccc(OC)cc3)oc2c1 (stereo not given) | 10.3% |
| Cc1nc(C)c(C(=O)Nc2cccc(C)c2C)o1 | 1.66% |
| Cc1cc(NC(=O)Nc2c[nH]c(=O)[nH]c2=O)ccc1Br | -12.8% |
| O=C(OCN1C(=O)c2ccccc2C1=O)/C(=C\c1ccco1)NC(=O)c1ccccc1 | 19% (active) |
| O=C(COc1ccc(Cl)cc1Cl)NCCCNC(=O)c1cnccn1 | -1.6% |
| COc1ccc(C(=O)NC(C)c2nccs2)cc1OC1CCN(C(C)C)CC1 (stereo not given) | -9.73% |
| COc1ccc(NS(=O)(=O)c2ccc(O)c(C(=O)OCC(=O)NC3CCCCC3)c2)cc1 | -13.8% |
| C=C(C)C(=O)Nc1cccc(C(C)=O)c1 | -8.07% |
| C=CCNC(=O)COC(=O)c1ccccc1C(=O)N(C)C1CCCCC1 | 23.4% (active) |
| Cc1ccc2[nH]cc(CCNC(=O)C3CCCCC3)c2c1 | -3.83% |
| CC1(C)CC(CNCCC(c2ccc(F)cc2)c2ccco2)CCO1 (stereo not given) | 27.9% (active) |
